Assay [1] in a line: HepG2 liver cancer cell viability effects, profiling panel, resazurin fluorescence, 24 h, PK04 Diversity Set (AID 1172). Further: test concentration not given here. To be noted: higher = more signal. In general terms: The colour change of resazurin is a common sign of viable cells or microbes.
A short description of assay [2]: basal S. cerevisiae growth modulation, no modifier, primary screen, OD600, strain BY4716, 24 h, basal condition (AID 1173). The following applies: OD600, 24 h, higher = more signal, called active from +8 up or from −8 down.
A short description of assay [3]: MM1S myeloma cell viability, profiling panel, resazurin fluorescence, basal, 24 h, PK04 Diversity Set (AID 1174).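 Further: MM1S multiple myeloma cell line; test concentration not given here.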 To be noted: higher = more signal, called active from +8 up or from −8 down.
Assay [4] addresses Dihydroorotate dehydrogenase (quinone), mitochondrial (Plasmodium falciparum (isolate 3D7)) (UniProt Q08210). In words: PfDHODH enzyme inhibitors, primary screen, biochemical, C-terminal His tag, absorbance 600 nm (AID 1175).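 Further: recombinant parasite enzyme with a five histidine tag at its C terminus; test concentration not given here.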 To be noted: DCIP absorbance 600 nm, higher = more signal, called active from +8 up or from −8 down.
Assay [5] in a line: P. aeruginosa biofilm formation inhibitors, primary screen, strain PAO1, LB-PBS medium, absorbance 600 nm (AID 1176). Further: test concentration not given here. To be noted: P. aeruginosa PAO1 growth/biofilm, A600, 12 h; higher = more signal.
Assay [6] is described as follows: S. cerevisiae RM11-1a growth modifiers, primary screen, strain RM11-1a, OD600, basal, 24 h (AID 1177).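 Further: cultures grown under basal conditions with no added stressor; test concentration not given here.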 To be noted: OD600, 24 h, higher = more signal, called active from +8 up or from −8 down.
The nature of assay [7]: E. coli acrAB mutant growth effects, primary screen, E. coli filamentation inducers, strain DRC39, OD650, 24 h (AID 1178).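 Further: growth measured as culture turbidity by optical density at 650 nm; test concentration not given here.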 To be noted: higher = more signal, called active from +8 up or from −8 down.
Assay [8] is described as follows: E. coli acrAB mutant growth effects, primary screen, E. coli filamentation inducers, strain DRC39, OD650, 48 h (AID 1179).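 Further: screen aims at cell division blockers that make cells filament.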 To be noted: E. coli DRC39 delta-acrAB growth, higher = more signal, called active from +8 up or from −8 down.
Assay [9] can be described thus: RPMI8226 myeloma cell viability, profiling panel, resazurin fluorescence, basal, 24 h, PK04 Diversity Set (AID 1180).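 Further: RPMI8826 multiple myeloma cell line at 5000 cells per well; test concentration not given here.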 To be noted: higher = more signal.
Assay [10] deals with E3 ubiquitin-protein ligase XIAP (Homo sapiens) (UniProt P98170). In words: XIAP binders, primary screen, biophysical, small-molecule microarray, fluorescence 635 nm (AID 1181).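 Further: score merges 667 nm emission and signal to noise over triplicate slides.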 To be noted: small-molecule microarray binding, higher = more signal.

Activity calls are given as the source filed them. Unless noted, how the calls were made is not given here.

E3 ubiquitin-protein ligase XIAP (Homo sapiens), sequence (P98170 whole entry, looked up): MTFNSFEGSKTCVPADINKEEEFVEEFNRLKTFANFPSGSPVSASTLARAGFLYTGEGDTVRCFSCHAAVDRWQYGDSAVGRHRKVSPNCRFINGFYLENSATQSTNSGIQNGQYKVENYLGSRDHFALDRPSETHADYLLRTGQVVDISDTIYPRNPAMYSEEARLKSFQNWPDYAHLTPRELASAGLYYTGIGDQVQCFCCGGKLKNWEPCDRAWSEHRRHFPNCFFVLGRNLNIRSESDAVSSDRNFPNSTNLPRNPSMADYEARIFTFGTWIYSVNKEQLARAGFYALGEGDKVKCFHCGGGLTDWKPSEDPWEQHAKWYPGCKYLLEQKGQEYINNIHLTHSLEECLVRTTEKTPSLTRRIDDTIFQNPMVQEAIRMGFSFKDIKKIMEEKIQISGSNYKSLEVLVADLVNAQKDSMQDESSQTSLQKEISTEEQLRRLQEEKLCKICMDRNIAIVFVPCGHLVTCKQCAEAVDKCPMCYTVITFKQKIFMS
Dihydroorotate dehydrogenase (quinone), mitochondrial (Plasmodium falciparum (isolate 3D7)), sequence (Q08210 whole entry, looked up): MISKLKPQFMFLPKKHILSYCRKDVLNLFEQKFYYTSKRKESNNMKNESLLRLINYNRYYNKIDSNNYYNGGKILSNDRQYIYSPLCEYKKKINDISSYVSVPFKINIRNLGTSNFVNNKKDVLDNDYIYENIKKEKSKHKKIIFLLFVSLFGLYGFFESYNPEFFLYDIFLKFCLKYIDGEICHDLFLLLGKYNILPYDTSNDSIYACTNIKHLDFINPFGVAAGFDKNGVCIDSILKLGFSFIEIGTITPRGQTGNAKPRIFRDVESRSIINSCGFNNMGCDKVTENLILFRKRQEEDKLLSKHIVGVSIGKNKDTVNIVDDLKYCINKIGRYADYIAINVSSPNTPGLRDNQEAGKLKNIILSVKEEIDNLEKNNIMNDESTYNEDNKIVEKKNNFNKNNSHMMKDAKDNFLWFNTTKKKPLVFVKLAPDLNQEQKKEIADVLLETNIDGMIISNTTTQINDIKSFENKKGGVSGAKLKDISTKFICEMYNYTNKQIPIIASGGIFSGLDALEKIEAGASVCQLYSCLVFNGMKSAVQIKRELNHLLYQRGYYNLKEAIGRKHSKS

As for `COc1ccc([Si](C)(C)[C@@H]2[C@@H](CCn3cc([C@H](O)c4ccccc4)nn3)O[C@]3(C(=O)N(C)c4ccccc43)[C@H]2C)cc1`, the z-score was -1.46 in assay [1]; -0.397 (inactive) in assay [2]; -2.34 (inactive) in [3]; 0.119 (inactive) in assay [5]; 1.04 (inactive) in assay [6]; -0.834 (inactive) in assay [7]. The z-score was -1.33 (inactive) in assay [8] and -1.81 in assay [9]. The composite z-score in [4] is 0.283 (inactive); in assay [10] it was -0.0272.

On to `COc1ccc([Si](C)(C)[C@H]2[C@H](CC(=O)N3CCC[C@H]3CO)O[C@@]3(C(=O)N(c4ccccc4)c4ccccc43)[C@@H]2C)cc1`, for which the z-score was 1.75 in assay [1]; -2.26 (inactive) in [2]; 1.55 (inactive) in [3]; 0.826 (inactive) in assay [5]; -1.81 (inactive) in assay [6]; 1.21 (inactive) in assay [7]. For the same compound, the z-score was 1.49 (inactive) in [8] and 0.843 in assay [9]. Also, the composite z-score in assay [4] is 0.0873 (inactive); in [10], -0.167.

As for `[N-]=[N+]=NCc1ccccc1[C@@H]1OC(c2ccc(OCCCO)cc2)=N[C@]1(Cc1ccccc1N=[N+]=[N-])C(N)=O`, the z-score is -0.0426 in [1]; -2.11 (inactive) in assay [2]; -0.727 (inactive) in [3]; 0.603 (inactive) in assay [5]; 0.604 (inactive) in assay [6]; 0.333 (inactive) in [7]. In addition, the results for the z-score in assay [8] and in assay [9] were -0.37 (inactive) and -1.2, respectively. For the same compound, the composite z-score in assay [4] is 0.0263 (inactive); in [10] it was 0.0656.

For the compound `COc1ccc([Si](C)(C)[C@H]2[C@H](CCO)O[C@@]3(C(=O)N(Cc4cccc(N5C(=O)c6cccc7cccc5c67)c4)c4ccccc43)[C@@H]2C)cc1`, the z-score was -2.42 in [1]; 1.18 (inactive) in [2]; -4.22 (inactive) in assay [3]; 1.51 (inactive) in assay [5]; 4.72 (inactive) in [6]; 0.0827 (inactive) in assay [7]. In addition, the z-score in assay [8] was -0.511 (inactive); in [9] it was -4.88. For the same compound, the composite z-score in [4] is 0.763 (inactive); in assay [10], 0.224.

Turning to `O=C1[C@H]2C=C(Br)[C@H](C[C@@H]2OCCOCCO)[C@@]12CO2`, the z-score is -0.0029 in assay [1]; 1.2 (inactive) in [2]; -0.478 (inactive) in assay [3]; 0.379 (inactive) in assay [5]; 1.4 (inactive) in [6]; -0.308 (inactive) in assay [7]. Also, the values for the z-score in [8] and in assay [9] were -1.05 (inactive) and -0.608, respectively. The composite z-score in assay [4] was 0.857 (inactive); in [10] it was -0.201.

With `C=CCOC(=O)[C@@H]1[C@H]2C(=O)O[C@H](c3ccccc3)[C@H](c3ccccc3)N2[C@H](c2ccc(OCCOC(=O)[C@H]3C[C@H]4C(=O)N[C@@H](CC(C)C)C(=O)N4[C@H]3c3cccc(OCCO)c3)cc2)[C@@]12C(=O)Nc1ccc(I)cc12`, the z-score in assay [1] was -0.525; in [2], -0.195 (inactive); in assay [3] it was -0.77 (inactive); in assay [5], 3.38 (inactive); in [6] it was 1.58 (inactive); in [7], -0.111 (inactive). Also, the results for the z-score in assay [8] and in assay [9] were -1.14 (inactive) and -0.747, respectively. In addition, the composite z-score in [4] was 1.64 (inactive); in assay [10] it was -0.0876.

Consider `Cc1ccc(S[C@]2(C(=O)NCC(F)(F)F)CC(=O)N(C3Cc4ccccc4C3)[C@@H]2c2ccc(CO)cc2I)cc1`, for which the z-score in assay [1] is 0.788; in [2] it was -3.18 (inactive); in assay [3] it was -2.74 (inactive); in assay [5], 0.0898 (inactive); in assay [6], -0.391 (inactive); in [7], 0.715 (inactive). Further, the z-score was 0.503 (inactive) in assay [8] and -1.32 in assay [9]. For the same compound, the composite z-score was 0.427 (inactive) in [4] and 0.0499 in assay [10].

Regarding `NC(=O)NCC#Cc1ccc2c(c1)[C@]1(C(=O)N2)[C@H](c2ccccc2OCCO)N2[C@H](c3ccccc3)[C@H](c3ccccc3)OC(=O)[C@H]2[C@@H]1C(=O)N1CCCCCCC1`, the z-score in assay [1] was -0.0969; in [2], -0.0475 (inactive); in assay [3], 0.755 (inactive); in assay [5], 1.92 (inactive); in assay [6], 0.899 (inactive); in [7] it was -0.315 (inactive). Also, the results for the z-score in assay [8] and in assay [9] were -0.127 (inactive) and 0.966, respectively. The composite z-score in [4] was 0.417 (inactive); in assay [10], 0.202.

Consider `O=S(=O)(NCCCO)c1ccc(Br)cc1`, for which the z-score in assay [1] is 0.304; in assay [2], -0.476 (inactive); in assay [3], 0.261 (inactive); in assay [5], -0.236 (inactive); in assay [6] it was -0.482 (inactive); in [7], 1.68 (inactive). Also, the values for the z-score in [8] and in [9] were 2.3 (inactive) and 0.461, respectively. In addition, the composite z-score in assay [4] is -1.62 (inactive); in assay [10] it was 0.0441.

On to `CN(C)CCCC[C@@H]1NC(=O)[C@H]2C[C@@H](C(=O)NCCCCCNC(=O)CS)[C@@H](c3ccc(O)cc3)N2C1=O`, for which the z-score in [1] was -0.0707; in assay [2] it was -0.691 (inactive); in [3] it was 0.518 (inactive); in assay [5] it was -0.13 (inactive); in assay [6] it was -0.158 (inactive); in assay [7], -0.297 (inactive). Moreover, the z-score is 0.326 (inactive) in [8] and 0.108 in assay [9]. In addition, the composite z-score was 0.419 (inactive) in assay [4] and -0.0344 in [10].

`C=CC[C@]1(C(=O)NCCN2CCOCC2)N=C(c2ccc(OCCCO)cc2)O[C@H]1c1ccccc1N=[N+]=[N-]`: the z-score in assay [1] was -0.153; in [2], -1.51 (inactive); in assay [3], 0.0032 (inactive); in assay [5] it was -0.251 (inactive); in assay [6], 0.393 (inactive); in assay [7] it was 2.29 (inactive). Further, the z-score is 0.746 (inactive) in assay [8] and -0.414 in [9]. Besides, the composite z-score in assay [4] is 0.918 (inactive); in assay [10] it was 0.113.

Turning to `Cc1ccc(C(C)CC(O)C2C=CC3C(=O)NC(=O)C3N2Nc2ccccn2)o1` (stereo not given), the z-score was -0.668 in assay [1]; 0.258 (inactive) in [2]; -1.19 (inactive) in assay [3]; 1.04 (inactive) in assay [5]; 0.735 (inactive) in assay [6]; 0.168 (inactive) in [7]. In addition, the figures for the z-score in assay [8] and in assay [9] were 0.215 (inactive) and -0.355, respectively. Further, the results for the composite z-score in [4] and in assay [10] were 0.936 (inactive) and -0.127, respectively.

Regarding `Cc1ccc(S[C@]2(C(=O)NCC(C)C)CC(=O)N(Cc3ccccc3)[C@@H]2c2ccc(CO)cc2)cc1`, the z-score in assay [1] was 0.408; in assay [2], -0.841 (inactive); in assay [3], 0.559 (inactive); in [5], 0.525 (inactive); in [6], -0.341 (inactive); in assay [7] it was 0.298 (inactive). Besides, the z-score in assay [8] was -0.667 (inactive); in assay [9], 0.505. The values for the composite z-score in assay [4] and in [10] were -0.586 (inactive) and 0.104, respectively.
